Results on 31 molecules are retold here after PubChem BioAssay (EPA / NIEHS).

The structures appear in SMILES notation. Records with an inconclusive call do not appear. Activity calls are given as the source filed them. How the source made its calls: active means hit-call score of the fitted dose curve at least 0.9, where 1 is the maximum; inconclusive means response in the unintended direction; inactive means score below 0.9.

The nature of this test: CLD_ACTIN_48hr: CellzDirect (CLD) Gene Expression Assay for Baseline Control (Actin) at 48 hours (AID 2283702). How it is done:
CLD_48hr is a cell-based, multiplexed-readout assay that uses hepatocyte, a human liver primary cell, with measurements taken at 48 hours after chemical dosing in a 96-well plate.CLD_ACTIN_48hr is one of 16 assay component(s) measured or calculated from the CLD_48hr assay. It is designed to make measurements of mRNA induction, a form of inducible reporter, as detected with chemiluminescence signals by Quantitative Nuclease Protection Assay (qNPA) technology.Data from the assay component CLD_ACTIN_48hr was analyzed at the endpoint, CLD_ACTIN_48hr, in the positive analysis fitting direction relative to DMSO as the negative control and baseline of activity. Using a type of inducible reporter, gain-of-signal activity can be used to understand changes in the reporter gene as they relate to the gene ACTA1. Furthermore, this assay endpoint can be referred to as a secondary readout, because this assay has produced multiple assay endpoints where this one serves a background control function. To generalize the intended target to other relatable targets, this assay endpoint is annotated to the background measurement intended target family, where subfamily is baseline control.
Human hepatocyte cultures were treated daily for two consecutive days with fresh dosing solutions containing appropriate concentrations of the 320 ToxCast chemicals (chemical identities were blinded to CellzDirect and other ToxCast collaborators), vehicle control (0.2% DMSO), and positive control inducers as summarized in Table 1. Due to the large number of treatment groups and chemicals examined, the ToxCast chemicals were divided into two groups (spanning two independent cultures of hepatocytes from separate donor preparations (Hu778: ToxCast plates 1 and 2; Hu776: ToxCast plates 3 and 4). Each preparation of human hepatocyte cultures was treated with respective vehicle control, medium only control, set of six positive controls/reference chemicals for the five hepatic receptor pathways, and a subset of eight of the ToxCast chemicals (indoxacarb, pyrithiobac-sodium, norflurazon, cyhalofop-butyl, methomyl, thiram, acetochlor, and propiconazole). These replicate data, coupled with internal replicates designed within the blinded ToxCast chemical library, provided additional data to evaluate interindividual differences between hepatocyte preparations and their potential impact on chemical profiles.Cell morphology and integrity were evaluated using phase-contrast microscopy as an indicator of hepatocyte cell health (Tyson & Green, 1987). Cultures for each treatment group (i.e., media, vehicle [0.2% DMSO], positive control inducers [multiple concentrations], and the ToxCast chemicals [multiple concentrations]) were observed and cell morphology was assessed relative to vehicle control cultures at each harvest time point (0, 6, 24, or 48 h). […] Images were evaluated at the conclusion of the study to assess changes in cell integrity and account for the effects of chemical exposure on uncharacteristic changes in concentration-dependent gene expression profiles. The results from these determinations of apparent cytotoxicity were annotated (yes/no) alongside the corresponding qNPA data for reference.At the conclusion of each treatment period, hepatocyte cultures (96-well) were washed with 1 volume of HBSS, lysed by addition of 25 ul ArrayPlate lysis buffer (HTG, Tucson, AZ), and 70 ul/well of Denaturation Oil, denatured by incubation at 95C for 10 min, and frozen at approximately -70C until analysis by nuclease protection assay (qNPA) (Roberts et al., 2007). For qNPA analysis, cell lysates were thawed at 50C for approximately 30 min, qNPA probes were added, and samples were incubated at 95C for 10 min to begin the detection process by denaturing the target RNA, dissociating the duplexes and secondary structure hybridization. At the conclusion of the hybridization period, S1 nuclease reagent was added to each sample to digest all nonprotected nucleotides at 50C for 60-90 min. […]
As for `CCOC(=O)COc1cc(-n2ncc(C(F)(F)F)c(C)c2=O)c(F)cc1Cl`, the outcome was inactive.

Consider `CCOC(=O)C(C)Oc1ccc(Oc2nc3ccc(Cl)cc3o2)cc1` (stereo unspecified), for which the outcome was inactive.

Consider `C#CCOC(=O)[C@@H](C)Oc1ccc(Oc2ncc(Cl)cc2F)cc1`, for which the call was inactive.

As for `COC(=O)c1ccc(I)cc1S(=O)(=O)NC(=O)Nc1nc(C)nc(OC)n1`, the molecule was called inactive.

Consider `COC(=O)c1ccc(CNS(C)(=O)=O)cc1S(=O)(=O)NC(=O)Nc1nc(OC)cc(OC)n1`, for which the outcome was inactive.

As to `CCCOC(=O)c1ccc(C(=O)OCCC)nc1`, the outcome was inactive.

Take `COC(=O)c1ccccc1C(=O)O`: the result was inactive.

As for `CCC(O)=C1C(=O)CC(C(=O)O)CC1=O` (stereo unspecified), the outcome was inactive.

On to `O=C(O)C1(C(=O)Nc2ccc(Cl)cc2Cl)CC1`, for which the result was inactive.

Regarding `N#CSCSc1nc2ccccc2s1`, the molecule was called inactive.

On to `COC(=O)c1c(Cl)nn(C)c1S(=O)(=O)NC(=O)Nc1nc(OC)cc(OC)n1`, for which the result was inactive.

Take `Cc1nn(C)c(Oc2ccccc2)c1C=NOCc1ccc(C(=O)OC(C)(C)C)cc1`: the call was inactive.

With `CCCCOC(=O)C(C)Oc1ccc(Oc2ccc(C(F)(F)F)cn2)cc1` (stereo unspecified), the result was inactive.

In the case of `CCNc1nc(N)nc(Cl)n1`, the molecule was called inactive.

Regarding `S=C([S-])NCCNC(=S)[S-].[Mn+2]`, the result was inactive.

For the molecule `CCC(C)OC(=O)N1CCCCC1CCO` (stereo unspecified), the outcome was inactive.

Turning to `CCCN(CCC)C(=O)SCC`, the molecule was classed as inactive.

As for `C=CCOC(Cn1ccnc1)c1ccc(Cl)cc1Cl` (stereo unspecified), the molecule was classed as inactive.

With `CCSC(=O)N(CC(C)C)CC(C)C`, the call was inactive.

Take `COCCO`: the molecule was classed as inactive.

As to `CSC(=O)c1cccc2nnsc12`, the result was inactive.

For `OB(O)O`, the molecule was called inactive.

Regarding `CCOC(=O)C(C)Oc1ccc(Oc2cnc3cc(Cl)ccc3n2)cc1` (stereo unspecified), the call was inactive.

Regarding `COc1c(Cl)ccc(Cl)c1C(=O)O`, the molecule was classed as inactive.

For `CCOC(=O)[C@H](C)Oc1ccc(Oc2nc3ccc(Cl)cc3o2)cc1`, the molecule was called inactive.

As for `CCCCCOC(=O)COc1cc(N2C(=O)C3=C(CCCC3)C2=O)c(F)cc1Cl`, the result was inactive.

On to `Oc1ccc(C(c2ccc(O)cc2)C(Cl)(Cl)Cl)cc1`, for which the molecule was called inactive.

Take `COC(=O)c1ccccc1S(=O)(=O)NC(=O)Nc1nc(OC(F)F)cc(OC(F)F)n1`: the result was inactive.

For the molecule `CC(C)(c1ccc(O)cc1)c1ccc(O)cc1`, the outcome was inactive.

With `CC1(C)C(C=C(Cl)Cl)C1C(=O)OCc1cccc(Oc2ccccc2)c1` (stereo unspecified), the molecule was classed as inactive.

As for `CCCOC(=O)NCCCN(C)C`, the outcome was inactive.
